Bioassay records deposited in PubChem by National Center for Advancing Translational Sciences (NCATS).
ALOX15B inhib: qHTS Assay for Inhibitors of 15-hLO-2 (15-human lipoxygenase 2). purified 15hLO-2, xylenol orange hydroperoxide absorbance. Potency, µM (highest dose often 57.1 µM), for the others: at the top dose activity change, negative = inhibition, actives largely listed as inhibitors. AID 881, 2007. Polyunsaturated fatty acid lipoxygenase ALOX15B (Homo sapiens), O15296. 110,000 tested, 0.56% active; also: potency is read from the fitted curve at half-maximal effect; nearly all actives have a fitted effect of over 60% in size
Target sequence (O15296 whole entry, looked up): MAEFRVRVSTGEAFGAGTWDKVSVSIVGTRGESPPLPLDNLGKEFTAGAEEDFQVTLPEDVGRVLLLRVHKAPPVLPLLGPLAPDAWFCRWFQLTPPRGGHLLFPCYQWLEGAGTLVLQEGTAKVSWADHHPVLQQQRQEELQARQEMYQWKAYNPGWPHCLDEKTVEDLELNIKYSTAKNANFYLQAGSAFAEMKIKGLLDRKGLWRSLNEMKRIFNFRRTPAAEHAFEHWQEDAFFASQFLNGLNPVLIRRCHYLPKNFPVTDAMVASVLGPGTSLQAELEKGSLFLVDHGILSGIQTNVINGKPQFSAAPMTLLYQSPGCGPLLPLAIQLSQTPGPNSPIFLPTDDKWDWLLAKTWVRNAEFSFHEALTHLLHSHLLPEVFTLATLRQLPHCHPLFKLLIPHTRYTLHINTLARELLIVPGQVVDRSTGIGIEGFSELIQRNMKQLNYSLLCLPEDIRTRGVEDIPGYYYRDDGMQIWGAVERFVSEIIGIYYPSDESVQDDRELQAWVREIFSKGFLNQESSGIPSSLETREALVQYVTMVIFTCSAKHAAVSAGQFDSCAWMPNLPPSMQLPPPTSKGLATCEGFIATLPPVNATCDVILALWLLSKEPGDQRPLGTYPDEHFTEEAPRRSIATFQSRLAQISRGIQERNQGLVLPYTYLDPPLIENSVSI
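Read-out: hydroperoxide product oxidises ferrous iron, measured as xylenol orange complex via the 573-to-405 nm absorbance ratio after 30 min. Reaction: 50 nM enzyme, 15 min compound preincubation, 45 uM arachidonic acid, 90 min RT, Hepes pH 7.5 with Triton X-100.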
PNC inhibitor: High Content Assay for Compounds that inhibit the Assembly of the Perinucleolar Compartment | PC3M PTB-GFP, PNC prevalence imaging, 16 h; active compounds read low | activity change (PNC), negative = inhibition, % at 10 µM | 140,000 tested, 3.1% active | AID 2417, 2010;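 active = readout at or below -70, meaning at least 70% loss of cells showing the perinucleolar compartment, a nuclear body marking cancer cells; inconclusive = readout between -30 and a set limit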;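 also: plate controls were DMSO wells for no effect and camptothecin positive control wells for full effect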
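Read-out is percentage of cells bearing a perinucleolar compartment, from automated 20x imaging of fixed, Hoechst-stained PC3M PTB-GFP cells. Cells were seeded 4 h, then exposed 16 h to compound (23 nl of library stock) in duplicate plates.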
12-hLO inh: qHTS Assay for Inhibitors of 12-hLO (12-human lipoxygenase); Polyunsaturated fatty acid lipoxygenase ALOX12 (Homo sapiens), P18054; purified 12-hLO, xylenol orange hydroperoxide absorbance; Potency, µM (doses to about 57.1 µM), for the others: at the highest dose activity change, negative = inhibition, most hits filed as inhibitors; 150,000 tested, 0.12% active; AID 1452, 2008; also: potency is read from the fitted curve at half-maximal effect; nearly all actives have a fitted effect of over 55% in size
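Hydroperoxide output read as Fe(III)-xylenol orange absorbance, 573-to-405 nm ratio, after 30 min reaction with 40 uM arachidonic acid. Enzyme: 150 nM purified human 12hLO, 15 min compound preincubation; 25 mM Hepes pH 7.0, room temperature.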
An asterisk follows results filed as active; ? = inconclusive; / = no result given; [ ] = another dose, or the depositor's remark. A selection: hits, their analogues and other compounds. The true share with any hit is near 3.1%. Unless noted, calls follow the shape of the dose curve; as a rule, active = well fitted curve in the direction sought with a large enough effect; inconclusive = small, poorly fitted or top-dose-only effect, or another doubt; inactive = no such curve, though single readings can be large; an effect the other way counts as inactive or inconclusive. Unless noted, % is scaled to controls: 0 for no effect and ±100 for the full control effect.

SMILES | ALOX15B inhib | PNC inhibitor | 12-hLO inh
COC(=O)Cc1cc(=O)n(-c2nc3ccccc3[nH]2)[nH]1 | / | -100.0* | 0.7%
C[C@H](NCCc1ccc(O)cc1)[C@@H](O)c1ccc(O)cc1 | 2.8%[25.6 µM] | / | 2.0%[25.6 µM]
CCN(CC)S(=O)(=O)c1cccc(NC(=O)C(=O)c2c(-c3ccccc3)cc3ccccn23)c1 | -18.4% | 7.3 | -7.5%
CCCCOc1ccccc1NC(=O)Cn1c(-c2nonc2N)nc2ccccc21 | 1.0%[2.29 µM] | -94.7* | 2.3%
CC(C)(C)c1ccc(C(=O)NC(=S)Nc2ccc(N3CCOCC3)cc2)cc1 | / | -123.3* | 0.9%
O=C1c2ccccc2C(=O)N1c1cccc(-c2nc3ccccc3o2)c1 | -10.9% | -88.7* | 1.4%
COC(=O)c1ccccc1NC(=O)C1CCCN(S(=O)(=O)c2ccccc2)C1 (centres undefined) | -2.6% | ? | -7.5%
COc1ccc(C(=O)N[C@H](C(=O)Nc2ccc(OC)nc2)C(C)C)cc1 | -2.8% | -111.7* | 0.1%
CC1=CS(=O)(=O)CC1Sc1nc2ccccc2[nH]1 (centres undefined) | / | ? | 2.2%
C=CCn1c(=O)n(CC=C)c(=O)n(CC=C)c1=O | 0.8% | / | -1.5%
O=C(CSc1nc2ccccc2c2nc3ccccc3n12)NCc1ccco1 | ? | -83.2* | 1.8%
O=c1c2cnn(-c3ccc(F)cc3)c2ncn1Cc1ccccc1 | / | 263.6 | 8.1%
O=C(O)CCC/C=C\CC1C2CCC(O2)C1CNNC(=O)Nc1ccccc1 (centres undefined) | / | / | 1.2%
CCCn1c(-c2ccc(F)cc2)nc2c(NCCN3CCCCC3)nc(C)nc21 | 43.3% | / | -1.8%
C=C(C)OC(C)=O | -7.9% | / | -4.9%
CCC(=O)N1CCN(c2ccc(Cl)cc2NC(=O)Cc2ccc(Cl)cc2)CC1 | 3.8% | -82.4* | -1.6%
CC[C@H]1C2=C3C(CC[C@H]4C(OCc5ccc(F)cc5C(F)(F)F)OC[C@](C)([C@@H]34)N(C(=O)OC(C)(C)C)C2)C2COC(=O)OCC21 (some centres undefined) | -5.7% | / | -2.4%
O=C(CN1CCCCCC1)N/N=C/c1ccc(Cl)c(Cl)c1 | / | -6.0 | -2.8%
COc1ccc(N2CSC3=C(C#N)C(c4cccs4)CC(=O)N3C2)cc1 (centres undefined) | 20µM* | ? | ?
CC(NC(=O)Nc1ccc(Cl)cc1)C(c1cccs1)N1CCOCC1 (centres undefined) | 0.7% | -19.0 | 0.5%
N#Cc1cccc(-c2ccc3ncnc(NCc4ccccc4)c3c2)c1 | -9.7% | / | /
COc1ccc(NS(=O)(=O)c2cccc(C(=O)N/N=C(\C)c3ccncc3)c2)cc1 | / | -91.3* | -4.6%
O=[N+]([O-])c1ccc2c(c1)c(S(=O)(=O)O)cc1nonc12 | 8.7%[11.4 µM] | / | 8.2%[11.4 µM]
CC(=O)N1CCC2(CCN(Cc3ccc(C#N)cc3)CC2)CC1 | 2.8% | / | 1.5%
CC(C)n1c(=S)[nH]c2c1c(=O)[nH]c(=O)n2C | 12.6µM* | 16.2 | ?
SMILES | ALOX15B inhib | PNC inhibitor | 12-hLO inh
CC(=O)Nc1ccc(S(=O)(=O)Nc2ccc(Cl)nn2)cc1 | / | 15.5 | -1.5%
O=S(=O)(O)c1ccc(-c2nnc(-c3ccccn3)nc2-c2ccc(S(=O)(=O)O)o2)o1 | -5.6%[11.4 µM] | / | -10.2%[11.4 µM]
C[C@@H]1c2ccccc2Cn2cc3c(c21)C(=O)c1cccc(OP(=O)(O)OCc2ccccc2)c1C3=O | 2.2%[11.4 µM] | / | -18.3%[11.4 µM]
Cc1ccc(-c2[nH]c3ccccc3c2SCCNC(=O)c2cc3ccccc3oc2=O)cc1 | / | 66.9 | -3.2%
CC(=O)NC1C(=O)N=C(SCC(=O)NCc2ccccc2)NC1=O (centres undefined) | / | -100.0* | 2.9%
O=S(=O)(c1cccc2c(Cl)cccc12)N1CCCNCC1 | 31.9% | / | -2.9%
Cc1ccnc(SCc2cc(=O)c(OC(=O)c3ccc(S(=O)(=O)N(C)C)cc3)co2)n1 | / | -108.8* | -3.8%
COC(=O)CC1C(C)(C)C(OC(C)=O)C2[C@H](OC(C)=O)[C@]34O[C@]2(O)[C@]1(C)C3CC[C@]1(C)C4=CC(=O)OC1c1ccoc1 (some centres undefined) | -3.5% | / | -4.3%
N=c1sc2ccccc2n1CCS (tested in a mixture with another compound) | 0.3%[11.4 µM] | / | 1.0%[11.4 µM]
Cn1c(SCC(=O)NCCN2C(=O)CSC2=O)nnc1-c1ccccc1 | / | -81.7* | 1.8%
O=c1[nH]c2cc3c(cc2cc1C(c1nnnn1Cc1ccccc1)N1CCCCCC1)OCCO3 (centres undefined) | -6.3% | 1.6 | -4.2%
CC/C(=C\C1CCCCC1)C(NP(=O)(c1ccccc1)c1ccccc1)c1ccccc1 (centres undefined) | / | -89.9* | -4.0%
OCC(O)C(O)C(O)CO (centres undefined) | 9.2% | / | 4.6%
